Consider 40 molecules from PubChem BioAssay (NCATS).

Results filed as inconclusive are left out. A number with no mark means an inactive call. Activity calls are given as the source filed them. Calls come from the whole dose curve; as a rule, active = well fitted inhibition curve with a large enough effect; inconclusive = small, poorly fitted or top-dose-only effect; inactive = no such curve, though single readings can be large or run the other way.

This assay can be described thus: Primary qHTS for inhibitors of La Crosse Virus (LACV) - induced cell death in SH-SY5Y cells (AID 1508616).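 Note: top concentration of the series differs between compounds; 0% = infected DMSO wells and 100% = uninfected DMSO wells.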 The following applies: SH-SY5Y LACV cytopathicity rescue, ATP luminescence, 6 d; series mostly up to 9.63 µM; activity change: at the top concentration. From the text: Assay Provider: Karin Peterson Ph.D.
National Institute of Allergy and Infection Diseases, National Institute of Health
La Crosse Virus (LACV) is a California serogroup mosquito-borne arbovirus, family Peribunyaviridae, which is an endemic pathogen in North America and can induce a rare, life-threatening neurological disease in children. LACV was first isolated in the early 1960s, from a summer "rural encephalitis" case in La Crosse, Wisconsin, USA. Since then, LACV encephalitis cases have been found in more than twenty states, with most cases in the Mississippi and Ohio River basins. The life cycle of LACV is maintained between the vector, the eastern tree-hole mosquito Aedes triseriatus, and vertebrate hosts including eastern gray squirrels (Sciurus carolinensis) and chipmunks (Tamiasstriatus grinseus). […] Most LACV infections in humans are asymptomatic or induce mild clinical symptoms of fever, headache, lethargy and vomiting. However, in some cases LACV can cause severe neuroinvasive disease, including encephalitis, meningitis, and meningoencephalitis, requiring hospitalization. To date, there is neither a licensed vaccine nor a Food and Drug Administration (FDA) approved antiviral therapy available to prevent or treat LACV encephalitis. The primary treatment for viral encephalitis is palliative care due to the lack of therapeutics. In the current study, we conducted a screen of 4,096 FDA approved and bioactive small molecules against LACV, by screening for rescue of LACV-induced cell death in SH-SY5Y cells.
LACV-induced cytopathicity assay
SEQUENCE No. (1,2, 3, etc.); […] (e.g., Cells, Incubation, Reagent, etc.); VALUE and DESCRIPTION.
1. Reagent; 2 uL; Cell solution.
3. Compounds; 23nL; Compound library
4. Reagent; 12 uL; LACV virus
6. Reagent; 24 uL; ATPLite (PerkinElmer)
7. Time; 5 min; Room temperature
8. Detection; Luminescence; View
NOTES (numbers refer to sequence above)
1. Seed 6000 SH-SY5Y cells (ATCC CRL-2266) in 2 microL/well media (DMEM/F12 10% FBS, 1x L-Glutamine, 1x Pyruvate, 1x NEAA, 1x Pen/Strep) in 384-well assay plates (tissue culture treated, white, solid bottom).
2. Incubate at 37 degrees C with 5% CO2 for 24 hr.
3. Dispense 23 nL/well compounds in DMSO via pin transfer.
4. Dispense 12 microL/well of LACV (LACV/human/1978) in media at 0.01 MOI.
5. Incubate at for 6 days at 37C 5% CO2
6. Dispense 24 microL/well of ATPLite 1step Luminescence assay system (PerkinElmer).
7. Incubate for 5 min at room temperature.
8. Read luminescence signal (Viewlux plate reader, PerkinElmer). Data was normalized with DMSO control wells containing LACV as 0%, and DMSO control wells without virus as 100%.
Consider `CN(C)CCC(c1ccc(Cl)cc1)c1ccccn1` (stereo not given), for which the “activity change” value is -21.5%. On the same count and under the same terms, the result for `CC[C@@H](C)[C@H]1O[C@]2(CC[C@H]1C)C[C@@H]1C[C@@H](CC=C(C)[C@@H](O[C@H]3C[C@H](OC)[C@@H](O[C@H]4C[C@H](OC)[C@@H](O)[C@H](C)O4)[C@H](C)O3)[C@@H](C)C=CC=C3CO[C@@H]4[C@H](O)C(C)=C[C@@H](C(=O)O1)[C@]34O)O2` reads 88.8%. The same measure, in the same setting: the result for `CC1OC1P(=O)(O)O` (stereo not given) reads 5.34%; that for `O=C(O)/C=C/C(O)c1ccc(Cl)cc1` (stereo not given), 26.4%; that for `CN1CCc2cc(O)c(O)cc2C(c2ccccc2)C1` (stereo not given), 26%. Same read-out and setting: with `CN1[C@@H](CC(=O)c2ccccc2)CCC[C@H]1C[C@H](O)c1ccccc1` the figure was -29.3%; with `NCCO`, 44.2% [at 8.54 µM]. For `CO/S(=N\S(=O)(=O)c1ccc(Cl)cc1)c1ccc([N+](=O)[O-])cc1` (stereo not given), the “activity change” value is 8.62%. Still for that read-out and setting: the result for `CC(C(=O)O)c1ccc(C(=O)c2cccs2)cc1` (stereo not given) reads 2.49% [at 4.29 µM]. Take `O=c1[nH]c2ccccc2n1CCCN1CCN(C(c2ccccc2)c2ccccc2)CC1`: the “activity change” value is 26.4% [at 4.29 µM]. On the same count and under the same terms, with `O=C1CN(/N=C/c2ccc([N+](=O)[O-])o2)C(=O)N1` the figure was -16% [at 4.29 µM]; with `CCOc1ccc2nc(S(N)(=O)=O)sc2c1`, -5.46% [at 4.29 µM]. Regarding `Cc1ccc2c(n1)Oc1ccc(C(C)C(=O)OCC(=O)N(C)C)cc1C2` (stereo not given), the Potency entry is “inactive”. Turning to `CCCCCC(O)c1cccc(OCc2ccc3ccccc3n2)c1` (stereo not given), the “activity change” value is 22%.

As to `CC1(C)S[C@@H]2[C@H](NC(=O)[C@H](N)c3ccccc3)C(=O)N2[C@H]1C(=O)O`, the “activity change” value is -3.48% [at 4.29 µM]. Still for that read-out and setting: with `O=C(CCCCCN1CCN(c2ccccc2-c2ccccc2)CC1)NC1CCCc2ccccc21` (stereo not given) the figure was -2.26%. On the same count and under the same terms, with `CC(C(=O)O)c1ccc2c(c1)[nH]c1ccc(Cl)cc12` (stereo not given) the figure was 25.2% [at 4.29 µM].

`Brc1c(Br)c(Br)c2n[nH]nc2c1Br`: the “activity change” value is -16.2%. Still for that read-out and setting: the result for `Cc1c(N)c(=O)n(-c2ccccc2)n1C` reads -4.84% [at 4.29 µM]; that for `CC(=O)SCC[N+](C)(C)C`, 39.8%; that for `CCCn1c(=O)c2[nH]c(-c3ccc(OCC(=O)NCCN)cc3)nc2n(CCC)c1=O`, 8.77%. Still for that read-out and setting: the result for `N#C/C(=C\c1ccc(-c2cc(Cl)ccc2Cl)o1)C(=O)Nc1cccc2ncccc12` reads 25.9%; that for `CNc1ncnc2c1ncn2[C@@H]1O[C@H](CO)[C@@H](O)[C@H]1O`, 7.58%. On the same count and under the same terms, the result for `C[N+](C)(C)CCOP(=O)(O)OP(=O)([O-])OC[C@H]1O[C@@H](n2ccc(N)nc2=O)[C@H](O)[C@@H]1O` reads -24%; that for `NC(=O)C(c1ccccc1)(c1ccccc1)[C@@H]1CCN(CCc2ccc3c(c2)CCO3)C1`, 16.9% [at 4.29 µM]. `CN(C)c1nc2c(Br)c(Br)c(Br)c(Br)c2[nH]1`: the “activity change” value was -10.4%. On the same count and under the same terms, with `CN1CCc2cccc3c2C1Cc1ccc(O)c(O)c1-3` (stereo not given) the figure was -14.5%; with `COc1cc2c(CCNC(C)=O)c[nH]c2cc1Cl`, 14.7%; with `CCCCCCCCCCCCCCCC(=O)OC(CC(=O)O)C[N+](C)(C)C` (stereo not given), 8.44%. On to `O=C1/C(=C/c2ccsc2)CC/C1=C\c1cccs1`, for which the “activity change” value was 10.7%. As to `COc1cc(C(O)CO)ccc1OS(=O)(=O)O` (stereo not given), the “activity change” value was -3.27%. On the same count and under the same terms, with `CN1CCc2ccccc2Cc2[nH]c3ccccc3c2CC1` the figure was -9.77%.

For the molecule `Cc1ccc(O)c(-n2nc3ccccc3n2)c1`, the “activity change” value was -10.8% [at 4.29 µM]. On the same count and under the same terms, the result for `CC(C)NCC(O)COc1cccc2ccccc12` (stereo not given) reads -8.91%; that for `NC(=O)C(=O)O`, -20%. The same measure, in the same setting: the result for `CCCCCCCC/C=C\CCCCCCCC(=O)NCCO` reads 3.21%; that for `CN(C)[C@@H]1C(=O)C(C(=O)NCN2CCCC2)=C(O)[C@@]2(O)C(=O)C3=C(O)c4c(O)cccc4[C@@](C)(O)C3C[C@@H]12` (stereo not given in full), -7.57% [at 4.29 µM]; that for `Cc1ccc(C(=O)c2ccc(CC(=O)O)n2C)cc1`, -0.131% [at 4.29 µM]. Same read-out and setting: with `O=P(O)(O)C(Cl)(Cl)P(=O)(O)O` the figure was -9.17%; with `CCN(CC)c1ncnc2c1ncn2[C@@H]1O[C@H](COP(=O)(O)OP(=O)(O)C(Br)(Br)P(=O)(O)O)[C@@H](O)[C@H]1O`, -1.36%.
